PubChem BioAssay (EPA / NIEHS)
Calls of active or inactive are those of the source. The calls were made as follows: active = hit-call score of the fitted dose curve at least 0.9, where 1 is the maximum; inactive = score below 0.9.

assay: ATG_Ets_CIS: Attagene CIS-FACTORIAL HepG2 Assay for human Erythroblast Transformation Specific (ETS) (AID 2282941); details: HepG2 ETS cis-reporter transcription, actives raise or lower the signal
Procedure: ATG_CIS is a cell-based, multiplexed-readout assay that uses HepG2, a human liver cell line, with measurements taken at 24 hours after chemical dosing in a 24-well plate.ATG_Ets_CIS is one of 52 assay component(s) measured or calculated from the ATG_CIS assay. It is designed to make measurements of mRNA induction, a form of inducible reporter, as detected with fluorescence intensity signals by Reverse transcription polymerase chain reaction (RT-PCR) and Capillary electrophoresis technology.Data from the assay component ATG_Ets_CIS was analyzed into 1 assay endpoint. This assay endpoint, ATG_Ets_CIS, was analyzed with bidirectional fitting relative to DMSO as the negative control and baseline of activity. Using a type of inducible reporter, measures of mRNA for gain or loss-of-signal activity can be used to understand the reporter gene at the transcription factor-level as they relate to the gene ETS1. Furthermore, this assay endpoint can be referred to as a primary readout, because this assay has produced multiple assay endpoints where this one serves a reporter gene function. To generalize the intended target to other relatable targets, this assay endpoint is annotated to the dna binding intended target family, where the subfamily is winged helix-turn-helix.
Human liver HepG2 cells are transiently transfected with multiple reporter transcription units (MRTUs) in 6-well plates using FuGene 6 reagent (Roche; 3 ml FuGene/1 mg DNA). The MRTU constructs are regulated by a cis-regulating element (promoter). […] A major difference between the CIS and TRANS system is that in CIS activities of endogenous TFs are measured, whereas the TRANS assay evaluates changes in activities of exogenous, chimeric NR-Gal4 proteins. […] At the end of 24 hour incubation, total RNA was isolated using TriZol reagent (Invitrogen). The isolated RNA is then reverse-transcribed using oligo(dT) primer and Mo-MLV reverse transcriptase (Invitrogen) with DNAse I (Ambion) treatment for 30 min. The one-tenth of the produced cDNA was amplified by PCR using Taq DNA polymerase (Invitrogen) and two reporter sequence-specific primers. The PCR products were fluorescently labeled by primer extension with 6-arboxyfluorescein (6-FAM) 5'-labeled reporter sequence-specific primer (2 min at 95 C, 20 s at 68 C and 10 min at 72 C) and these products were digested with 5U of HpaI (New England Biolabs) for 2h at 37 C. The fragments were purified using Qiaquick PCR columns (Qiagen), analyzed on an ABI 3130xL genetic analyzer (Applied Biosystems) with peak positions identified by using a set of X-rhodamine (ROX)-labeled MapMarker1000 molecular weight standards (BioVentures). The raw capillary electrophoresis data was processed using Attagraph software (Attagene).

| SMILES | outcome |
| --- | --- |
| COP(=O)(OC)O/C(C)=C/C(=O)N(C)C | inactive |
| CSC(=O)c1c(C(F)F)nc(C(F)(F)F)c(C(=O)SC)c1CC(C)C | inactive |
| Cc1ccc(N=CN(C)C=Nc2ccc(C)cc2C)c(C)c1 | inactive |
| CC(C)(C)C(=O)C(Oc1ccc(Cl)cc1)n1cncn1 (stereo not given) | inactive |
| N#Cc1c(Cl)cccc1Cl | inactive |
| CN/C(=N\[N+](=O)[O-])NCc1cnc(Cl)s1 | inactive |
| CCN(CC)C(=O)C(C)Oc1cccc2ccccc12 (stereo not given) | inactive |
| CCOC(=O)C(C)OC(=O)c1cc(Oc2ccc(C(F)(F)F)cc2Cl)ccc1[N+](=O)[O-] (stereo not given) | inactive |
| Clc1nc(Cl)nc(Nc2ccccc2Cl)n1 | inactive |
| COc1cc(Cl)c(OC)cc1Cl | inactive |
| Cc1cnc(C2=NC(C)(C(C)C)C(=O)N2)c(C(=O)O)c1 (stereo not given) | inactive |
| CCOc1nc(F)cc2nc(S(=O)(=O)Nc3c(Cl)cccc3Cl)nn12 | inactive |
| CCOP(=O)(OCC)Oc1nc(Cl)c(Cl)cc1Cl | inactive |
| CC(C)N1C(=O)N(c2ccccc2)CSC1=NC(C)(C)C | inactive |
| Cn1c(-c2ccccc2)cc(-c2ccccc2)[n+]1C | inactive |
| CCN(CC)c1nc(C)cc(OP(=S)(OC)OC)n1 | inactive |
| CC1(C)CON(Cc2ccccc2Cl)C1=O | inactive |
| COCc1cnc(C2=NC(C)(C(C)C)C(=O)N2)c(C(=O)O)c1 (stereo not given) | inactive |
| Nc1cnn(-c2ccccc2)c(=O)c1Cl | inactive |
| CCOP(=S)(OCC)Oc1nc(Cl)n(C(C)C)n1 | inactive |

| SMILES | outcome |
| --- | --- |
| CCCC(=NOCC)C1=C(O)CC(CC(C)SCC)CC1=O (stereo not given) | inactive |
| Clc1cccc(C(Cl)(Cl)Cl)n1 | inactive |
| CC1(C)C(C=C(Cl)Cl)C1C(=O)OC(C#N)c1cccc(Oc2ccccc2)c1 (stereo not given) | inactive |
| Cc1c(COC(=O)[C@@H]2[C@H](/C=C(\Cl)C(F)(F)F)C2(C)C)cccc1-c1ccccc1 | inactive |
| CNC(=O)Oc1cccc2ccccc12 | inactive |
| COc1ccc(-c2ccccc2)cc1NNC(=O)OC(C)C | inactive |
| C=CCOC(=O)C(C)(C)OC(=O)c1cc(-n2c(=O)cc(C(F)(F)F)n(C)c2=O)ccc1Cl | inactive |
| CCCCC(O)(Cn1cncn1)c1ccc(Cl)cc1Cl (stereo not given) | inactive |
| CCC(C)n1c(=O)[nH]c(C)c(Br)c1=O (stereo not given) | inactive |
| CC(C)C1(C)N=C(c2ncccc2C(=O)O)NC1=O (stereo not given) | inactive |
| CCCCOCN(C(=O)CCl)c1c(CC)cccc1CC | inactive |
| CCNP(=S)(OC)O/C(C)=C/C(=O)OC(C)C (stereo not given) | inactive |
| N#CN=C1SCCN1Cc1ccc(Cl)nc1 | inactive |
| Cc1cc(C)nc(Nc2ccccc2)n1 | inactive |
| CC(C)=CC1C(C(=O)OCc2coc(Cc3ccccc3)c2)C1(C)C (stereo not given) | inactive |
| CCOc1nc(C(Cl)(Cl)Cl)ns1 | inactive |
| COP(=S)(OC)SCn1nnc2ccccc2c1=O | inactive |
| CC(C)Nc1nc(Cl)nc(NC(C)C)n1 | inactive |
| COP(=S)(OC)Oc1ccc([N+](=O)[O-])c(C)c1 | inactive |
| O=C1C2CC=CCC2C(=O)N1SC(Cl)(Cl)Cl (stereo not given) | inactive |
